From the supplement of paper PMC11732987, “Enantioselective OTUD7B fragment discovery through chemoproteomics screening and high-throughput optimisation” (Communications Chemistry, 2025)

Tests used:
Experiment in all cases: log2 ratio of Biotin-Ahx-Ub-VS probe labelling (fragment/DMSO); higher = less target engagement (more negative = stronger competition), active = hit call of the paper (q ≤ 0.05, log2 ratio ≤ -1)
Settings in all cases: compound concentration: 200 uM; treatment time: 3 h
USP19 = molecular target: T1, USP19 (UniProt O94966)
T1 sequence (whole entry): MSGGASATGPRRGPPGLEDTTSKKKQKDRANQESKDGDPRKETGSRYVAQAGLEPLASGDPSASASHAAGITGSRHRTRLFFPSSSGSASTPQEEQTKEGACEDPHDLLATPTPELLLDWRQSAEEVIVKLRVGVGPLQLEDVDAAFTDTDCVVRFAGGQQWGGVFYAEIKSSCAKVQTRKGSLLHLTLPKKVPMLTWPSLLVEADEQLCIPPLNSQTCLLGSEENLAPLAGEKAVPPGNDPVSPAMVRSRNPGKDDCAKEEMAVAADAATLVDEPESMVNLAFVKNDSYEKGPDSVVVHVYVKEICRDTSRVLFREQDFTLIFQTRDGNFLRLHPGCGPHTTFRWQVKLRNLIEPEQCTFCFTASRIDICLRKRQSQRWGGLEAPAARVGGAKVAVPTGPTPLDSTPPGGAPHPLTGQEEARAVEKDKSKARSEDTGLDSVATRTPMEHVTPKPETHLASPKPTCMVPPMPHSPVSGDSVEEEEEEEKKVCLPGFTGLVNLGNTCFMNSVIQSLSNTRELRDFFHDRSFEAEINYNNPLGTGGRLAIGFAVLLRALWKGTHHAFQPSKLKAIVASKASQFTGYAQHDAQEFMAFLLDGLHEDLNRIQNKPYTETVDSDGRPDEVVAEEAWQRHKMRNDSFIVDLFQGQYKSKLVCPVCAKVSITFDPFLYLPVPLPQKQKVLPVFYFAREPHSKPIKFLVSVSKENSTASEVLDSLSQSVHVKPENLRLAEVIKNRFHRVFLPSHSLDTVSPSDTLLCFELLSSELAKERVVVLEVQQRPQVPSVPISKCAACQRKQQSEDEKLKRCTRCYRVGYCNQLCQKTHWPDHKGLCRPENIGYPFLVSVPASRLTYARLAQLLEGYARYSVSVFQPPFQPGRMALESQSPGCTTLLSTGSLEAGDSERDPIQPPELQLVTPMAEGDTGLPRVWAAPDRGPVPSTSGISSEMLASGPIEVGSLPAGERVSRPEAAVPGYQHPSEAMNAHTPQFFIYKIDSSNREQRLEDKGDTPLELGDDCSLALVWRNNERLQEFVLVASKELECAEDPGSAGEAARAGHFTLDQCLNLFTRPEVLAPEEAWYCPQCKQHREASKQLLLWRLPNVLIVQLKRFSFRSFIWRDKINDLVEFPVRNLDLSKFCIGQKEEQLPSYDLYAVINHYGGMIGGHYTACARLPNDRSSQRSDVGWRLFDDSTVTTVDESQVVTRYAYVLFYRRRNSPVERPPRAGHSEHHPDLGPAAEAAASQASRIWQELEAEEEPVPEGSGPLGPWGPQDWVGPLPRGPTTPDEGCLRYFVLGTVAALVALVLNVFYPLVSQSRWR
Summary of the method: (§1)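 The table lists average log2 ratios of fragment over vehicle, from an unpaired t-test on global-median-normalised Spectronaut label-free quantities. Proteins with ≥2 unique peptides were used. Samples were HEK293T lysate (495 µg) treated in triplicate with fragment at 200 µM or vehicle for 3 h, then with Biotin-Ahx-Ub-VS (0.5 µM final) for 1 h, with labelled DUBs NeutrAvidin-enriched and run by diaPASEF LC-MS/MS.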

USP24 = USP24 (UniProt Q9UPU5)
Summary of the method: as §1

USP25 = molecular target: T2, USP25 (UniProt Q9UHP3)
T2 sequence (whole entry): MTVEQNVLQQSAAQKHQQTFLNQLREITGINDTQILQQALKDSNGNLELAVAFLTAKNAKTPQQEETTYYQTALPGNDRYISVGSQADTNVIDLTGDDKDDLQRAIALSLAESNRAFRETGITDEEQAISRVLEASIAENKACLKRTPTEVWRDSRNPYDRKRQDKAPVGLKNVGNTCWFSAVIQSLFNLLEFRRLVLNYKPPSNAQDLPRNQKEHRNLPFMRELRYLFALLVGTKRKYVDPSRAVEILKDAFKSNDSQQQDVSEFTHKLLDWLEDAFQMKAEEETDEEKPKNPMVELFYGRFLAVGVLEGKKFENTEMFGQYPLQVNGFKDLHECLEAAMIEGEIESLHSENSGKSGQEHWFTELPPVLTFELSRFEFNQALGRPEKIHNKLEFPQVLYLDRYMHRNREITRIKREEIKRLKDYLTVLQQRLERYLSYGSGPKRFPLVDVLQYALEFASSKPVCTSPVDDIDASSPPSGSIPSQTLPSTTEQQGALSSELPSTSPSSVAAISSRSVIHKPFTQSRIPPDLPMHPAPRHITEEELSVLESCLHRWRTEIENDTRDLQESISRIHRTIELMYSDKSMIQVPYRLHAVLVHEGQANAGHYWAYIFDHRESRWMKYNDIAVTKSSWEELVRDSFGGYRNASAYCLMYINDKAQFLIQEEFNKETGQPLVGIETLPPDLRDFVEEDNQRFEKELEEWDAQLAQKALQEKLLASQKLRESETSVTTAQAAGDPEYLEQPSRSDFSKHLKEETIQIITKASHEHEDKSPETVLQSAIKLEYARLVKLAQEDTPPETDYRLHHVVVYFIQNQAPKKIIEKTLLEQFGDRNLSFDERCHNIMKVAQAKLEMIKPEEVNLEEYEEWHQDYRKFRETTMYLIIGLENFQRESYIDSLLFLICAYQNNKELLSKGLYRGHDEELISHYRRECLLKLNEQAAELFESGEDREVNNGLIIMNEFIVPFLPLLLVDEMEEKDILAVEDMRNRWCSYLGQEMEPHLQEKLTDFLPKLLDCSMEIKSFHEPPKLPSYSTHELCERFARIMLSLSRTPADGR
Summary of the method: as §1

USP28 = molecular target: T3, USP28 (UniProt Q96RU2)
T3 sequence (whole entry): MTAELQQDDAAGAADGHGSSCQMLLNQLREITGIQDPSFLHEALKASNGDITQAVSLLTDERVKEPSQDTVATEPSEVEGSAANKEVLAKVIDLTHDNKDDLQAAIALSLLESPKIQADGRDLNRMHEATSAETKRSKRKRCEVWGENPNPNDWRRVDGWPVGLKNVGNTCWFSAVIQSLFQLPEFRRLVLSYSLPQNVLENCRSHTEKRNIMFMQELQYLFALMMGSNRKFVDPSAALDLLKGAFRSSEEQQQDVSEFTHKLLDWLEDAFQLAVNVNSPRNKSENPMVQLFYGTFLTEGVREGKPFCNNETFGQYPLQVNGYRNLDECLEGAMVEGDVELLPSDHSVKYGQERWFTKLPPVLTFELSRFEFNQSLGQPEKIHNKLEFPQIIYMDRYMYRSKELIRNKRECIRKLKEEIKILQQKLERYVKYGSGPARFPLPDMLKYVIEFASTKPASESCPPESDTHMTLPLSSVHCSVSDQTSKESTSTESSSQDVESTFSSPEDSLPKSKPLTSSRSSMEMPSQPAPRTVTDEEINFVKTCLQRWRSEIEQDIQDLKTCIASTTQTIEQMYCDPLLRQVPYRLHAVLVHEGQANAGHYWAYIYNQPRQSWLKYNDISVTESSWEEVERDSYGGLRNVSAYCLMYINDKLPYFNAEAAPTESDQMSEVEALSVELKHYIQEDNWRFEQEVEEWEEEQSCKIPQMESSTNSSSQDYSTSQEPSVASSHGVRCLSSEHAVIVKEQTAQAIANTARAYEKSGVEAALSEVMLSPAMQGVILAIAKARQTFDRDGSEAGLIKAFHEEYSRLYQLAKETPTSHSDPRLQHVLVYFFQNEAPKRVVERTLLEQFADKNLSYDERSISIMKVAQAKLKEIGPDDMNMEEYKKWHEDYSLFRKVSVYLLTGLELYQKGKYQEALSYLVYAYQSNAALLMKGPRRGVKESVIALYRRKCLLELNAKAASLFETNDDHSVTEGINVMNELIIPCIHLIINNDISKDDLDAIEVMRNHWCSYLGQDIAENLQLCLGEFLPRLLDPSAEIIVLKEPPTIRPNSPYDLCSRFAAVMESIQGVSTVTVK
Summary of the method: as §1

Measured: log2 ratio of Biotin-Ahx-Ub-VS probe labelling

Sequence of USP24 (Q9UPU5 whole entry): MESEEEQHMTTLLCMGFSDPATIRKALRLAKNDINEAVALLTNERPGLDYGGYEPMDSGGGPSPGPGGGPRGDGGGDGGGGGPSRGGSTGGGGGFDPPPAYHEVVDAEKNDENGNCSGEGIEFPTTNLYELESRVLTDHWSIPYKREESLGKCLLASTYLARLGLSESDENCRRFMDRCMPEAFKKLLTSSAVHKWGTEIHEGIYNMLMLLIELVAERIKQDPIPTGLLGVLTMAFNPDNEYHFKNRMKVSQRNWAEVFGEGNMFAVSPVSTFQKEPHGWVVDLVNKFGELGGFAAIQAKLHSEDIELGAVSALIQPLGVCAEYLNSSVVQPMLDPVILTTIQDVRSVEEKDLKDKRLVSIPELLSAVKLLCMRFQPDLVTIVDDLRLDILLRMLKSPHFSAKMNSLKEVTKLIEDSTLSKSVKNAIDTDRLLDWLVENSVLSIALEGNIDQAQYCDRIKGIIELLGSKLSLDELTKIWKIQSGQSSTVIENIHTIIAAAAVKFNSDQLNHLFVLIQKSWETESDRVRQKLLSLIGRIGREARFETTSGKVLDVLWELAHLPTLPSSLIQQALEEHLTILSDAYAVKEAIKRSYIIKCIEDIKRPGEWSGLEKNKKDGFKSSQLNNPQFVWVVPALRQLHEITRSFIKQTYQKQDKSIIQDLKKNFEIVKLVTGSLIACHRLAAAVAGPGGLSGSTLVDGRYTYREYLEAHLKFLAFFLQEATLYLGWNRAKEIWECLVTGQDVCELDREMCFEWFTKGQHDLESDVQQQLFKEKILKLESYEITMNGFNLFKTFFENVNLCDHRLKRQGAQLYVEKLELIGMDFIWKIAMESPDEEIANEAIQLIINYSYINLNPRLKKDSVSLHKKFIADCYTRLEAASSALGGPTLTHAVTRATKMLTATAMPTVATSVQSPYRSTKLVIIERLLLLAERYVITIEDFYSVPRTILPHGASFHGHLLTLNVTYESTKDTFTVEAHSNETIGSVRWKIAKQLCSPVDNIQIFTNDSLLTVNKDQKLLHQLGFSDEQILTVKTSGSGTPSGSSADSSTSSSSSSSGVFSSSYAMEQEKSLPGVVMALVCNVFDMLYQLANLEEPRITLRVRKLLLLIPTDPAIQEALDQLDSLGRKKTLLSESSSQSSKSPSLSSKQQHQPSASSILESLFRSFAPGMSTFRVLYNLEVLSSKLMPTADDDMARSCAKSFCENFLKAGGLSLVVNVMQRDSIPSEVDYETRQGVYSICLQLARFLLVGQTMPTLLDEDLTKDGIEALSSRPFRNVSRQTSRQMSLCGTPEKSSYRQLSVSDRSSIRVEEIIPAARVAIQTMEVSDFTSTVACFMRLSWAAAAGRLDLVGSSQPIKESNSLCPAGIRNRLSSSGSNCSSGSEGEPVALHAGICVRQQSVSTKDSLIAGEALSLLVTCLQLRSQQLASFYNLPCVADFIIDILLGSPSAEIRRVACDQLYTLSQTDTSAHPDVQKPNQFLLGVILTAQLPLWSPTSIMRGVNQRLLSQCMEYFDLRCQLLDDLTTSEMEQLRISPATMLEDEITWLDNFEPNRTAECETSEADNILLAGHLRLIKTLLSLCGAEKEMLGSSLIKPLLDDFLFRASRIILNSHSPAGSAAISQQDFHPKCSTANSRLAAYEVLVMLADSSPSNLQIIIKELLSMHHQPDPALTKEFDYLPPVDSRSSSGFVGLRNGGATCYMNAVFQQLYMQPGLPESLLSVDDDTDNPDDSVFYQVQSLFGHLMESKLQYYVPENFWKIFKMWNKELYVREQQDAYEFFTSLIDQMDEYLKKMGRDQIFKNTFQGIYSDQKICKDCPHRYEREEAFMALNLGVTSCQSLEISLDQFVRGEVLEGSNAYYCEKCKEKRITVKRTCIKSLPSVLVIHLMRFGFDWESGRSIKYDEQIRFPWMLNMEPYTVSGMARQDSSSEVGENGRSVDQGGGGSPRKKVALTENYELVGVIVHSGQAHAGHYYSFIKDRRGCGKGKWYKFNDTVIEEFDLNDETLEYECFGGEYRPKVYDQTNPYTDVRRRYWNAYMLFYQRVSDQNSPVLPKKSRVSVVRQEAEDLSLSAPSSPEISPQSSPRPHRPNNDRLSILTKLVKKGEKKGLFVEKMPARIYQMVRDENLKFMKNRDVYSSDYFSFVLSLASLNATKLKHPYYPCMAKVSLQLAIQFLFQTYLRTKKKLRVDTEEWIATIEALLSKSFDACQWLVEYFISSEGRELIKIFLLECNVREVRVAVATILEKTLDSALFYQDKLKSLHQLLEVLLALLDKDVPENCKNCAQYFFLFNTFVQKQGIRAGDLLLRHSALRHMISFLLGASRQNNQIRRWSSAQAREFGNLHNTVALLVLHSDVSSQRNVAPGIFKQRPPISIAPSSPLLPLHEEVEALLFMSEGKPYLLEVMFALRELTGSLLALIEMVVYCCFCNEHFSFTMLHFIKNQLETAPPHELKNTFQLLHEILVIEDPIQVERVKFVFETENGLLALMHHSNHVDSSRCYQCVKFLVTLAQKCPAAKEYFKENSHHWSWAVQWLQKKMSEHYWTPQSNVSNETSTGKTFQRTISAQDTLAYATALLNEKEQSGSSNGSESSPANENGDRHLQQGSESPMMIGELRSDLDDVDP

O=C(CCl)N1CCCN(C(=O)c2ccc(Cl)cc2)CC1
inactive: USP19 -0.449 | USP24 -0.433 | USP25 -0.628 | USP28 -0.618
